# Screening data from PubChem BioAssay.
# Shown are actives, neighbours in structure and some others; about 3.1% of the full set was active somewhere.
# TR SRC2 fluor cs = alters Texas Red total fluorescence, flagging assay interference; TRb/SRC2 Texas Red total fluorescence interference; Potency, µM (titrated, usually from 106 µM); 280,000 compounds, 0.29% hits; active = well fitted curve in either direction with a large enough effect; inconclusive = small, poorly fitted or top-dose-only effect
#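 Flags fluorescent or light-absorbing compounds by total fluorescence, S + 2P, at 555 nm excitation and 632 nm emission. Mixture: 20 nM Texas Red SRC2 peptide, 0.6 uM human TRb LBD, 1 uM T3, 5% DMSO; compound exposure 5 h at ambient temperature.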
# Tau fibril FP = inhibitors of human tau fibril formation | P10636 | K18 P301L tau heparin fibrillization, Alexa594 FP, 6 h | Potency, µM (top dose mostly 57.7 µM), hits mostly inhibitors | 280,000 compounds, 0.39% hits | AID 1468; note: nearly all actives have a fitted effect of over 55% in size
#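 Quantitative HTS format: compounds meet 15 uM recombinant K18 P301L tau and Alexa 594-tau tracer in 100 mM sodium acetate pH 7; 20 uM heparin triggers fibrillization at 37 C over 6 hr; FP gives the signal.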
# Tau fluor cs = counter-screen for tau fibril formation inhibitors. tau K18 P301L Alexa594 fluorescence, heparin fibrillization. Potency, µM (highest dose often 57.7 µM). 280,000 compounds, 0.93% hits; note: nearly all actives have a fitted effect of over 55% in size
#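 Human K18 P301L tau (15 uM unlabeled plus 0.24 uM Alexa 594-labeled, final) in 100 mM sodium acetate pH 7 was mixed with compound and 20 uM heparin and incubated 6 hr at 37 C.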
# TRb-SRC2 inh = disrupts binding of human TR beta to SRC2 | P10828 | TRbeta-SRC2 peptide binding, fluorescence polarization; receptor liganded with 1 µM T3 | Potency, µM (top dose mostly 106 µM), usual class: inhibitors | 280,000 compounds, 0.065% hits | AID 1469; note: nearly all actives have a fitted effect of over 50% in size
# Target sequence (P10828 whole entry, looked up): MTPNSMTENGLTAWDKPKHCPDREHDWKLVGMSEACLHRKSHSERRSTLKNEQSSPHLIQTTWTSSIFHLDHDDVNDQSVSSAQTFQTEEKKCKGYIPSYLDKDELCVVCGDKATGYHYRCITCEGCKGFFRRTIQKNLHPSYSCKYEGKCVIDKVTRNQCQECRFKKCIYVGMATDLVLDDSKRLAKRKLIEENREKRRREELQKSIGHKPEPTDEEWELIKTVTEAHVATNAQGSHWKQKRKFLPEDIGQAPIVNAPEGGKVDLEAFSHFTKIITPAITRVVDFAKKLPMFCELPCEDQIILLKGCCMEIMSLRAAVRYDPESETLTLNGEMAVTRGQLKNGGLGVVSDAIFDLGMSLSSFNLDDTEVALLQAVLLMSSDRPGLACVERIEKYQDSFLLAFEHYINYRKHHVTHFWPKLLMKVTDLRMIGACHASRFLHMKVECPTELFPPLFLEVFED
#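 Decrease in fluorescence polarization of 20 nM Texas Red SRC2 coactivator peptide flagged inhibition of its binding to 0.6 uM TRb LBD; 1 uM T3 included, incubation 5 hr, ex 555/em 632 nm.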
# Tau fibril ThT = blocks human tau fibril formation measured by thioflavin T; P10636; recombinant tau K18 P301L (four-repeat tau fragment), heparin-induced fibrillization, ThT fluorescence; Potency, µM (highest dose often 57.4 µM), hits mostly inhibitors; 270,000 compounds, 2.1% hits; AID 1460; note: nearly all actives have a fitted effect of over 55% in size
#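 Tau K18 P301L fragment (15 uM unlabeled plus 0.24 uM Alexa 594-labeled) in 100 mM sodium acetate pH 7 with compound, fibrillization induced by 20 uM heparin for 6 hr at 37 C. Thioflavin T (30 uM) added, fluorescence read after 1 hr (ex 450, em 510 nm).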
# GoLoco inh red = inhibitors of human Gai1-RGS12 GoLoco interaction (red fluorophore). P63096. Gai1:RGS12 GoLoco peptide FP, rhodamine, 10 min. Potency, µM (top dose mostly 61.6 µM), usual class: inhibitors. 230,000 compounds, 0.44% hits; active = well fitted inhibition curve with a large enough effect, not every such curve was filed as active; inactive = no such curve, though single readings can be large or run the other way; note: nearly all actives have a fitted effect of over 30% in size
# A number is an active result; - = inactive; ? = inconclusive; . = no result shown; [ ] = remark or other dose. Unless noted, calls come from the whole dose curve; as a rule, active = well fitted curve in the direction sought with a large enough effect; inconclusive = small, poorly fitted or top-dose-only effect, or another doubt; inactive = no such curve, though single readings can be large; an effect the other way counts as inactive or inconclusive.
SMILES,TR SRC2 fluor cs,Tau fibril FP,Tau fluor cs,TRb-SRC2 inh,Tau fibril ThT,GoLoco inh red
COc1ccc(CNC(=O)C2CCN(S(=O)(=O)c3ccc4nc5c(c(C(=O)O)c4c3)CC(C)CC5)CC2)cc1 (stereo not drawn),-,-,-,-,-,.
Cc1c(N=C2NC(=O)C(CC(=O)Nc3ccc(Cl)cc3)S2)c(=O)n(-c2ccccc2)n1C (stereo not drawn),-,-,-,-,-,-
c1cncc(CNc2nc(-c3ccoc3)nc3ccccc23)c1,-,?,?,-,28.2µM,-
O=C(Nc1ccc(O)c2c(=O)cc(-c3ccccc3Cl)oc12)c1ccc(Br)cc1,-,-,-,-,14µM,-
O=C(NC1CCCC1)C(c1ccsc1)N(CCc1ccccc1)C(=O)Cc1cccs1 (stereo not drawn),-,-,-,-,-,-
Cc1cc([N+](=O)[O-])nn1CCCC(=O)Nc1cc(Oc2ccccc2)cc([N+](=O)[O-])c1,-,-,10µM[quencher],-,-,-
COc1ccc(OC)c(C2C(C#N)=C(N)Oc3c2c(C)nn3-c2cccc(Cl)c2)c1 (stereo not drawn),-,-,?,-,13µM,-
C/C(=N/N=C/c1ccc(N(C)C)cc1)c1ccccc1,-,-,?,-,8.9µM,-
COCCN1C(=O)N[C@@H](c2ccc(Br)cc2)C(C(=O)OC)=C1C,-,-,-,-,-,-
Fc1cccc(Nc2ncnc3c2cnn3-c2ccccc2)c1,-,25µM,?,-,?,-
Cc1ccccc1NS(=O)(=O)c1ccc2[nH]cc(C(=O)NC(C)c3ccccc3)c(=O)c2c1 (stereo not drawn),-,25µM,?,-,-,.
O=C(Nc1ccc(N2CCN(C(=O)c3ccccc3)CC2)cc1)c1ccc([N+](=O)[O-])o1,-,-,?,-,4.47µM,-
C=CCc1ccc(OC(=O)c2ccccc2)c(OC)c1,-,-,-,-,-,-
CCOC(=O)c1cccc(NC(=O)COc2ccc([N+](=O)[O-])cc2)c1,-,-,?,-,?,-
COc1cc(/C=N/Nc2nc(-c3ccc(S(=O)(=O)N(C)C)cc3)cs2)ccc1O,-,-,12.6µM[quencher],-,10µM,-
Nc1c(C(=O)Nc2cccc(C(F)(F)F)c2)c2ccccn2c1C(=O)c1ccccc1,-,-,-,-,-,.
O=C1/C(=C/C=C/c2ccco2)SC(=S)N1c1ccc(O)cc1,-,?,11.2µM[quencher],-,3.98µM,-
CCOC(=O)c1ccc(NC(=O)CN2C(=O)COc3ccc(Cl)cc32)cc1,-,-,-,-,-,.
Cc1[nH]nc(Nc2ccc(Br)cc2)c1[N+](=O)[O-],-,-,-,-,6.3µM,-
Cc1ccc(NCc2cc3cc4c(cc3n(CC(=O)Nc3ccc(F)cc3F)c2=O)OCCO4)cc1,-,?,?,-,?,.
Nc1ccc2nn(-c3ccccc3)nc2c1,-,-,?,-,?,-
CC(=C1C(=O)c2ccccc2C1=O)N1CCN(C/C=C/c2ccccc2)CC1,-,-,-,-,22µM,-
CN(C)c1ccc(/C=N\NC(=O)c2ccc(Cn3cc(Cl)cn3)cc2)cc1,-,-,?,-,?,-
O=C(COc1ccc(F)cc1)Nc1nnc(S(=O)(=O)N2CCc3ccccc32)s1,?,-,-,-,2.8µM,.
CCNc1ccc(N=Nc2c(C)n(C)n(-c3ccccc3)c2=O)cc1,-,-,-,-,16µM,-
Cc1cc(CNC(=O)COc2ccccc2)c2ccccc2n1,-,-,-,-,-,-
C[C@@H](O)CCC[C@H](O)/C=C/[C@@H]1[C@@H](C/C=C\CCCC(=O)O)[C@@H](O)C[C@H]1O,-,-,-,-,-,-
O=C(CSc1nc(C2CC2)nc2ccccc12)N1CCc2ccccc2C1,-,?,-,-,?,-
Cc1cc(/C=C2\C(=O)NN(c3ccccc3)C2=O)c(C)n1-c1ccccc1O,-,-,?,-,?,-
